The values below come from PubChem BioAssay (NCI).

Test systems include DU-145 prostate; K-562 leukemia; MALME-3M melanoma; MDA-MB-231 breast; RXF 393 renal; SF-268 CNS; SF-295 CNS; SF-539 CNS; UACC-257 melanoma; M14 melanoma; HCT-15 colon; HT29 colon; SNB-75 CNS; SNB-19 CNS; U251 CNS; PC-3 prostate; SK-MEL-5 melanoma; UACC-62 melanoma; LOX IMVI melanoma; SK-MEL-28 melanoma.
Holding throughout (assay): NCI-60 one-dose screen, 48 h (100 = growth as untreated, 0 = no growth, -100 = all killed)
Common to all, as to conditions: 10 µM

About 83,000 compounds went through this panel and 20% of them were active in at least one assay; those are over-represented in the sample as a whole.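 Percent growth is the endpoint: 0 to 100 indicates growth inhibition (40 means 60% inhibition), 0 means no net growth, and negative values indicate cell death.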 Unmarked numbers belong to inactive results. The source made the active and inactive calls. How the source made its calls: active means growth percent below 10; inactive means the rest.

Regarding `COc1ccc(-c2nc3sc(-c4ccccc4)c(-c4ccccc4)n3c2/C=C/c2ccc(F)cc2)cc1`, the growth is 103% with DU-145 prostate; 107% in the experiment on K-562 leukemia; 96.6% with MALME-3M melanoma; 86.7% in the experiment on MDA-MB-231 breast; 89.4% with RXF 393 renal; 97.8% with SF-268 CNS. Moreover, the growth was 97% with SF-295 CNS; 92.1% in the experiment with SF-539 CNS; 99% in the experiment with UACC-257 melanoma; 83.1% in the experiment on M14 melanoma; 91.4% in the experiment with HCT-15 colon; 94.7% with HT29 colon. Further, the growth was 72.3% with SNB-75 CNS; 108% in the experiment on SNB-19 CNS; 99.3% in the experiment on U251 CNS; 61.6% in the experiment with PC-3 prostate; 99.6% in the experiment with SK-MEL-5 melanoma; 82.8% with UACC-62 melanoma. For the same compound, the growth is 87.1% in the experiment on LOX IMVI melanoma and 109% with SK-MEL-28 melanoma.

Take `COc1ccc(-c2nnc(COc3ccc(NC(=O)Nc4ccccc4)cc3F)o2)cc1`: the growth in the experiment on DU-145 prostate is 83.3%; with K-562 leukemia it was 71.8%; with MALME-3M melanoma, 84.1%; with MDA-MB-231 breast it was 74.8%; with RXF 393 renal, 94.5%; in the experiment with SF-268 CNS, 78.6%. The growth with SF-295 CNS is 98.6%; in the experiment with SF-539 CNS, 86.4%; in the experiment with UACC-257 melanoma, 96.8%; with M14 melanoma, 89.8%; in the experiment with HCT-15 colon it was 88.2%; with HT29 colon, 100%. Further, the growth is 68.2% in the experiment with SNB-75 CNS; 86.8% with SNB-19 CNS; 85% in the experiment on U251 CNS; 65.5% in the experiment on PC-3 prostate; 89% with SK-MEL-5 melanoma; 78% in the experiment with UACC-62 melanoma. Moreover, the growth was 89.6% in the experiment on LOX IMVI melanoma and 98.6% with SK-MEL-28 melanoma.

Turning to `CCN(CC)CCn1c(=N)n(CC(O)c2ccc(Cl)c(Cl)c2)c2ccccc21` (stereo not given), the growth in the experiment with DU-145 prostate is 97%; in the experiment with K-562 leukemia, -0.392% (active); in the experiment on MALME-3M melanoma, -35.6% (active); in the experiment with MDA-MB-231 breast, 45.1%; in the experiment on RXF 393 renal it was 76.3%; in the experiment on SF-268 CNS, 87.2%. For the same compound, the growth with SF-295 CNS is 103%; with SF-539 CNS, 42.4%; with UACC-257 melanoma it was -59.8% (active); in the experiment on M14 melanoma, -58.6% (active); with HCT-15 colon it was 51.2%; in the experiment with HT29 colon, 20.1%. Besides, the growth with SNB-75 CNS was 71.8%; in the experiment on SNB-19 CNS it was 102%; with U251 CNS, 69.7%; in the experiment on PC-3 prostate, 80.8%; with SK-MEL-5 melanoma, 55.6%; in the experiment on UACC-62 melanoma, -30.5% (active). Besides, the growth with LOX IMVI melanoma is 76.1%; with SK-MEL-28 melanoma, 10.4%.

Take `CC(C)C[C@H](NC(=O)Cn1ccc2ccccc2c1=O)B(O)O`: the growth in the experiment on DU-145 prostate is 73.5%; in the experiment with K-562 leukemia, 64%; in the experiment on MALME-3M melanoma, 39.6%; in the experiment on MDA-MB-231 breast, 88%; in the experiment on RXF 393 renal, 10.3%; with SF-268 CNS it was 79.6%. Moreover, the growth with SF-295 CNS is 69.5%; in the experiment with SF-539 CNS it was 15.9%; with UACC-257 melanoma, 42.1%; in the experiment on M14 melanoma it was 56%; in the experiment with HCT-15 colon, 57.9%; with HT29 colon it was 44.7%. Also, the growth in the experiment on SNB-75 CNS was 96.8%; with SNB-19 CNS, 76.8%; in the experiment with U251 CNS, 87.6%; with PC-3 prostate it was 86.9%; in the experiment with SK-MEL-5 melanoma, 37.9%; in the experiment with UACC-62 melanoma, 49.8%. Moreover, the growth in the experiment on LOX IMVI melanoma was 50.6%; with SK-MEL-28 melanoma, 48.7%.

Consider `COC(=O)c1cnc2c(c1)Oc1ccccc1-c1ccnn1-2`, for which the growth is 109% in the experiment on DU-145 prostate; 90.7% with K-562 leukemia; 101% in the experiment on MALME-3M melanoma; 94.8% in the experiment with MDA-MB-231 breast; 107% in the experiment on RXF 393 renal; 98.7% in the experiment with SF-268 CNS. Also, the growth is 105% in the experiment on SF-295 CNS; 97% in the experiment on SF-539 CNS; 101% with UACC-257 melanoma; 98.8% in the experiment with M14 melanoma; 102% with HCT-15 colon; 90.3% with HT29 colon. The growth with SNB-75 CNS is 86.5%; in the experiment with SNB-19 CNS, 106%; in the experiment with U251 CNS, 90.7%; with PC-3 prostate it was 94.3%; in the experiment with SK-MEL-5 melanoma, 94.1%; in the experiment on UACC-62 melanoma, 106%. The growth was 91.3% in the experiment on LOX IMVI melanoma and 116% in the experiment on SK-MEL-28 melanoma.

For the compound `O=S(=O)(NC1c2ccccc2Oc2ccccc21)c1ccccc1`, the growth in the experiment with DU-145 prostate was 112%; in the experiment on K-562 leukemia, 91.3%; in the experiment on MALME-3M melanoma it was 97.8%; with MDA-MB-231 breast, 100%; in the experiment with RXF 393 renal, 86.6%; in the experiment on SF-268 CNS it was 98.9%. The growth in the experiment on SF-295 CNS was 97.8%; with SF-539 CNS it was 93.7%; with UACC-257 melanoma, 98.2%; in the experiment with M14 melanoma it was 98.7%; in the experiment with HCT-15 colon, 91.8%; in the experiment on HT29 colon, 92.2%. Moreover, the growth with SNB-75 CNS was 88.4%; in the experiment on SNB-19 CNS it was 105%; with U251 CNS, 91.9%; with PC-3 prostate it was 88.2%; in the experiment with SK-MEL-5 melanoma, 102%; in the experiment on UACC-62 melanoma it was 97.8%. The growth in the experiment on LOX IMVI melanoma is 87.5%; in the experiment on SK-MEL-28 melanoma it was 101%.

As to `COc1cc(OC)cc(-c2ccc(-c3ccc(C(=N)N)cn3)o2)c1`, the growth with DU-145 prostate is 21.6%; in the experiment on K-562 leukemia, -59.9% (active); in the experiment on MALME-3M melanoma, -79.9% (active); in the experiment on MDA-MB-231 breast, -83.2% (active); in the experiment on RXF 393 renal, -69.9% (active); with SF-268 CNS, -20.3% (active). Also, the growth was -70.5% (active) with SF-295 CNS; -69.1% (active) in the experiment on SF-539 CNS; -80.6% (active) in the experiment on UACC-257 melanoma; -77.9% (active) in the experiment on M14 melanoma; 6.84% (active) with HCT-15 colon; -38.5% (active) in the experiment on HT29 colon. Also, the growth was -35.7% (active) with SNB-75 CNS; 33.3% in the experiment with SNB-19 CNS; -80.9% (active) in the experiment on U251 CNS; 31.4% in the experiment on PC-3 prostate; -95.7% (active) in the experiment with SK-MEL-5 melanoma; -89.7% (active) in the experiment on UACC-62 melanoma. For the same compound, the growth in the experiment on LOX IMVI melanoma is -89.5% (active); in the experiment with SK-MEL-28 melanoma, -95.4% (active).

On to `CCOC(=O)Nc1ccc2c(c1)C(=O)N(CC)c1ccccc1O2`, for which the growth was 7.48% (active) in the experiment with DU-145 prostate; 8.79% (active) in the experiment with K-562 leukemia; 68% with MALME-3M melanoma; 20.2% with MDA-MB-231 breast; -4.5% (active) in the experiment with RXF 393 renal; 42.1% in the experiment on SF-268 CNS. Moreover, the growth in the experiment with SF-295 CNS is 3.36% (active); in the experiment on SF-539 CNS, 4.79% (active); in the experiment with UACC-257 melanoma it was 64.1%; in the experiment with M14 melanoma, 11.1%; with HCT-15 colon, 14.4%; in the experiment with HT29 colon, -3.19% (active). In addition, the growth in the experiment with SNB-75 CNS was 27.3%; with SNB-19 CNS, 31.7%; in the experiment with U251 CNS, 18.7%; in the experiment on PC-3 prostate, 33.8%; with SK-MEL-5 melanoma, -28% (active); in the experiment on UACC-62 melanoma, 21.5%. Besides, the growth in the experiment with LOX IMVI melanoma is 15.1%; with SK-MEL-28 melanoma it was 63.4%.
